Usually inhibition stands for the change of the read-out against control, counted positive when it falls.

Consider 14 compounds from PubChem BioAssay.

The source made the active and inactive calls.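 The calls were made as follows, unless noted: active = inhibition above 20% together with a positive visual image hit; inconclusive = visual image hit but inhibition not above 20%; inactive = no visual image hit.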

The nature of assay [1]: inhibitors of TNFa-induced NFkB p65 translocation, primary screen, imaging, HUVEC, MLSMR starter and 10KST1 sets (AID 438).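 Also: compound added about 3h40 before a 20 min TNFalpha stimulation.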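 As to inhibition: signal is the nuclear over cytoplasmic p65 intensity ratio per well.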 The conditions noted are these: HUVEC TNFa-induced p65 nuclear translocation; cell count: measured here: nuclei count (cytotoxicity indicator), at 2.08 µM; inhibition: at 2 µM, stronger effect = higher value, 0% TNFa-plus-vehicle, 100% no-TNFa wells.
Assay [2] can be described thus: inhibitors of mutant huntingtin aggregation, primary screen, imaging, exon1htt(103Q)mCFP cells, high-content imaging (AID 483;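 active = visual image review flags a hit and inhibition of aggregation exceeds 20%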;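 also: compound exposure lasted 3 days before fixation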;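 as to nuclei count: percent of the per-plate median nuclei count of sample wells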). To be noted: exon1htt(103Q)mCFP cell line, aggregate imaging, at 2 µM; inhibition of aggregation: stronger effect = higher value; nuclei count: measured here: cell count, toxicity.
The nature of assay [3]: inhibitors of E-selectin induction by TNFa, primary screen, imaging, HUVEC, immunofluorescence, MLSMR starter and 10KST1 sets (AID 487;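 active = visually confirmed hit in the image check and inhibition above 20%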;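 as to inhibition: signal is fraction of cell area covered by stained E-selectin grains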;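 as to nuclei count: 100% = median nuclei count of all wells on the same plate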). To be noted: HUVEC TNFalpha-induced E-selectin immunofluorescence imaging, at 2 µM; inhibition: stronger effect = higher value; nuclei count: measured here: cell number, toxicity.
Assay [4] addresses Voltage-gated potassium channel subunit beta-2 (Rattus norvegicus) (UniProt P62483). Description: KvBeta enzyme negative modulators, primary screen, biochemical, NADPH fluorescence (AID 622;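 active = fluorescence slope higher than the sample average by over 3 SD, cut at about -0.22 in these data, passing the limit was not always enough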;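 also: slope of raw intensity against log time taken from 70 to 1610 s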). To be noted: recombinant KvBeta, 4-cyanobenzaldehyde reduction, at 10 µM, stronger effect = higher value.
Assay [5] shares this target. The assay can be described thus: KvBeta positive modulators, primary screen, biochemical, NADPH fluorescence (AID 623;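 active = NADPH fluorescence slope more negative than the mean of all samples by about 3 SD, 99.7% confidence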;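 also: fluorescence intensity change per second fitted from 20 to 320 s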). To be noted: Recombinant KvBeta, NADPH fluorescence decrease slope, 10 min; at 10 µM; stronger effect = lower value.
Assay [6] concerns the target Alpha-2C adrenergic receptor (Homo sapiens) (UniProt P18825). Description: modulators of alpha2C/GIRK thallium flux, primary screen, cell-based, HEK293 alpha2C/GIRK1/2 (AID 624;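 active = fluorescence slope after compound addition differing from the mean of all screened samples at 99.7% confidence, in either direction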;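 also: slope of fluorescence ratio to pre-addition baseline per second over 15 to 24 s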). The conditions noted are these: thallium flux BTC fluorescence, at 10 µM, actives lie on both sides.
The nature of assay [7]: inhibitors of Sendai virus-induced IRF3 signaling, primary screen, TLR/RLR signaling modifier project, cell-based, Sendai virus stimulus, luciferase, 10K MLSCN set (AID 602276;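 active = inhibition at or above 50% at 10 µM; inactive = inhibition below 50%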;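 also: firefly luciferase from ISG56 promoter only with Renilla not read in this screen; 0% = Sendai virus plus DMSO and 100% = medium plus DMSO without virus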). To be noted: HEK293 RL24 IRF3 luciferase reporter, at 10 µM, stronger effect = higher value.
Assay [8] is described as follows: inhibitors of poly I:C-induced TLR3 signaling, primary screen, cell-based, poly I:C stimulus, luciferase, 10K MLSCN set (AID 602277;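 active = inhibition of the reporter signal at or above 50%; inactive = inhibition below 50%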). The conditions noted are these: HEK293-TLR3 RL24 IRF3 luciferase reporter, at 10 µM, stronger effect = higher value.

Chain of Voltage-gated potassium channel subunit beta-2 (Rattus norvegicus) (P62483 whole entry, looked up): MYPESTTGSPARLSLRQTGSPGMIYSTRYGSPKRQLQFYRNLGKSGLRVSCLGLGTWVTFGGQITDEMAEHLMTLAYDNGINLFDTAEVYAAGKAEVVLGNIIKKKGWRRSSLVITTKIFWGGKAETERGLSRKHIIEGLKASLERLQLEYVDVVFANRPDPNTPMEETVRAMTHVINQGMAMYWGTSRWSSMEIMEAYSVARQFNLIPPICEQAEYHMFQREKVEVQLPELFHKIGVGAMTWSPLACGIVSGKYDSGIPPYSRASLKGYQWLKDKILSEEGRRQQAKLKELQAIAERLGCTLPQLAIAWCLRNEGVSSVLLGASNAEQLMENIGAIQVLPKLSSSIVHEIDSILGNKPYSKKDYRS
Chain of Alpha-2C adrenergic receptor (Homo sapiens) (P18825 whole entry, looked up): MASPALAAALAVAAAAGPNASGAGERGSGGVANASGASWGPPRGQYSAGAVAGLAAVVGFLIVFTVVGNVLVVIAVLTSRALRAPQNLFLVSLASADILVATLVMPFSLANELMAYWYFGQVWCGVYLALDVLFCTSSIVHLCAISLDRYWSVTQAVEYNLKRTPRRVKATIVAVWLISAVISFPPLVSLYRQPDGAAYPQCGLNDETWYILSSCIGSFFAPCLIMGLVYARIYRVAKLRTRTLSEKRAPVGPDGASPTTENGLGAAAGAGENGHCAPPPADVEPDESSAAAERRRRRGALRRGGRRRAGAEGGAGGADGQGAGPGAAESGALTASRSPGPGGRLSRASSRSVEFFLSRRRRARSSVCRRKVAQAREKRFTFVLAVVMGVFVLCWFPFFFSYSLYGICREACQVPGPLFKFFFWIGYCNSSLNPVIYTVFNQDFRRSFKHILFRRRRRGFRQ

With `COC(=O)c1sc(S(=O)(=O)NCc2cccs2)c(C(=O)OC)c1C`, in assay [1], the cell count came to 608. In addition, the inhibition in assay [1] is -16.4% (inactive); in assay [3], 12.1% (inactive); in assay [7] it was -0.645% (inactive); in assay [8] it was 30.7% (inactive). Moreover, the inhibition of aggregation in assay [2] was 0.4% (inactive). In addition, the results for the nuclei count in assay [2] and in assay [3] were 85.3% and 101%, respectively. Besides, in assay [4], the fluorescence slope was -0.452 (inactive). The NADPH fluorescence slope in assay [5] is -3.4e-06 (inactive). In addition, the slope in assay [6] is 0.00602 (inactive).
Regarding `CCc1ccc(C2CC(c3ccccc3)n3ncnc3N2)cc1` (centres undefined), the cell count in assay [1] came out at 626. Moreover, the inhibition in assay [1] is 1.1% (inactive); in assay [3], -22.9% (inactive); in assay [7], 13.8% (inactive); in assay [8] it was 28.3% (inactive). Also, the inhibition of aggregation in assay [2] was 25.1% (inactive). Further, the nuclei count worked out at 72% in assay [2] and 70.6% in assay [3]. Moreover, the fluorescence slope in assay [4] was -0.586 (inactive). Also, the NADPH fluorescence slope in assay [5] is -3.4e-05 (inactive). In addition, in assay [6], the slope is 0.00702 (inactive).
Take `O=C(CNC1CCCCCC1)Nc1ccc(S(=O)(=O)NC2CC2)cc1`: the cell count in assay [1] stood at 727. In addition, the inhibition was -4.8% (inactive) in assay [1], -51.5% (inactive) in assay [3], 11.1% (inactive) in assay [7] and 18.7% (inactive) in assay [8]. Also, the inhibition of aggregation in assay [2] was 3.3% (inactive). Also, the nuclei count in assay [2] was determined as 104%; in assay [3], 108%. Besides, the fluorescence slope in assay [4] was -0.49 (inactive). The NADPH fluorescence slope in assay [5] was -5.4e-05 (inactive). In assay [6], the slope is 0.00449 (inactive).
`CCCc1cc(=O)[nH]c(SCc2ccccc2)n1`: the cell count in assay [1] came to 651. The inhibition is 6.7% (inactive) in assay [1], -110% (inactive) in assay [3], 9.4% (inactive) in assay [7] and 30% (inactive) in assay [8]. The inhibition of aggregation in assay [2] is -3.9% (inactive). Besides, the nuclei count in assay [2] is 99.8%; in assay [3], 101%. Also, the fluorescence slope in assay [4] was -0.6 (inactive). Moreover, in assay [5], the NADPH fluorescence slope is -1.1e-07 (inactive). Besides, the slope in assay [6] is 0.00614 (inactive).
For the compound `CCOC(=O)c1ccc(N2C(=O)CC(N(C)CCc3ccc(OC)c(OC)c3)C2=O)cc1` (centres undefined), in assay [1], the cell count is 451. Besides, the inhibition in assay [1] is -7.1% (inactive); in assay [3], -20.7% (inactive); in assay [7] it was -7.6% (inactive); in assay [8], 25.6% (inactive). The inhibition of aggregation in assay [2] is 2.9% (inactive). Besides, the nuclei count stood at 94.2% in assay [2] and 117% in assay [3]. Further, the fluorescence slope in assay [4] is -0.431 (inactive). For the same compound, the NADPH fluorescence slope in assay [5] was 3.6e-05 (inactive). Moreover, the slope in assay [6] was 0.00246 (inactive).
For `O=C(CCNS(=O)(=O)c1cccs1)Nc1ccccc1F`, the cell count in assay [1] came to 714. The inhibition is -16.8% (inactive) in assay [1], -9.8% (inactive) in assay [3], 6.58% (inactive) in assay [7] and 7.01% (inactive) in assay [8]. In addition, the inhibition of aggregation in assay [2] was -2.2% (inactive). Further, the nuclei count in assay [2] was determined as 102%; in assay [3] it was 109%. In addition, the fluorescence slope in assay [4] is -0.3 (inactive). In assay [5], the NADPH fluorescence slope is -6.3e-05 (inactive). Besides, the slope in assay [6] is 0.00565 (inactive).
For `COc1ccccc1C(=O)n1nc(-c2ccc(Cl)cc2)nc1N`, the cell count in assay [1] amounted to 330. For the same compound, the inhibition in assay [1] was -1.2% (inactive); in assay [3] it was -17.2% (inactive); in assay [7], 2.38% (inactive); in assay [8] it was 9.48% (inactive). Also, in assay [2], the inhibition of aggregation was -3.1% (inactive). The nuclei count in assay [2] was determined as 104%; in assay [3], 113%. The fluorescence slope in assay [4] was -0.426 (inactive). The NADPH fluorescence slope in assay [5] is 1.8e-05 (inactive). For the same compound, the slope in assay [6] is 0.00385 (inactive).
In the case of `O=C(O)CCc1ccc(-c2cccs2)o1`, the cell count in assay [1] worked out at 314. The inhibition in assay [1] was -7.8% (inactive); in assay [3], -23.1% (inactive); in assay [7] it was 16.2% (inactive); in assay [8], 27% (inactive). The inhibition of aggregation in assay [2] is -10.2% (inactive). Further, the nuclei count came to 103% in assay [2] and 118% in assay [3]. Besides, in assay [4], the fluorescence slope was -0.366 (inactive). In addition, in assay [5], the NADPH fluorescence slope is -0.00014 (inactive). Moreover, in assay [6], the slope is 0.00568 (inactive).
Regarding `CCOc1ccc(-c2nnn(CCC(=O)O)n2)cc1OC`, the cell count in assay [1] amounted to 429. Further, the inhibition is 6.5% (inactive) in assay [1], -108% (inactive) in assay [3], 18.1% (inactive) in assay [7] and 9.91% (inactive) in assay [8]. Besides, in assay [2], the inhibition of aggregation was 15.2% (inactive). The nuclei count in assay [2] came out at 64.5%; in assay [3], 118%. Besides, in assay [4], the fluorescence slope is -0.612 (inactive). Moreover, the NADPH fluorescence slope in assay [5] is 1.3e-05 (inactive). The slope in assay [6] is 0.00471 (inactive).
`Cc1csc(NC(=O)c2cc3c(s2)-c2ccccc2OC3)n1`: the cell count in assay [1] is 417. For the same compound, the inhibition in assay [1] was 8.8% (inactive); in assay [3], -27.8% (inactive); in assay [7], -42% (inactive); in assay [8] it was -118% (inactive). Further, the inhibition of aggregation in assay [2] was 27.8% (inactive). For the same compound, the nuclei count in assay [2] stood at 121%; in assay [3] it was 103%. Also, in assay [4], the fluorescence slope is -0.247 (inactive). The NADPH fluorescence slope in assay [5] was -1.9e-06 (inactive). The slope in assay [6] is 0.00681 (inactive).
Turning to `COc1ccc(N2C(=O)CC(N3CCCC4CCCCC43)C2=O)cc1` (centres undefined), in assay [1], the cell count is 577. In addition, the inhibition in assay [1] is -11.4% (inactive); in assay [3], -13.4% (inactive); in assay [7], 8.26% (inactive); in assay [8], 35.7% (inactive). Moreover, the inhibition of aggregation in assay [2] was 3.7% (inactive). Also, the figures for the nuclei count in assay [2] and in assay [3] were 107% and 79.8%, respectively. Further, the fluorescence slope in assay [4] was -0.423 (inactive). The NADPH fluorescence slope in assay [5] was -3.7e-05 (inactive). For the same compound, in assay [6], the slope is 0.00354 (inactive).
As for `CCOC(=O)N1CCC(NC(=O)Cn2c3c(c(-c4ccccc4Cl)cc2=O)CCC3)CC1`, the cell count in assay [1] turned out to be 528. In addition, the inhibition in assay [1] was -3.3% (inactive); in assay [3] it was -105% (inactive); in assay [7] it was 9.23% (inactive); in assay [8], 30.1% (inactive). Further, the inhibition of aggregation in assay [2] was 4.5% (inactive). Besides, the nuclei count stood at 98.3% in assay [2] and 120% in assay [3]. Also, in assay [4], the fluorescence slope is -0.54 (inactive). In addition, the NADPH fluorescence slope in assay [5] was -2.2e-05 (inactive). Moreover, in assay [6], the slope is 0.00573 (inactive).
As for `N#Cc1nc(-c2ccccc2Cl)oc1N1CCOCC1`, the cell count in assay [1] amounted to 332. Besides, the inhibition in assay [1] was 5% (inactive); in assay [3] it was -53.5% (inactive); in assay [7] it was 5.17% (inactive); in assay [8] it was -5.75% (inactive). Also, in assay [2], the inhibition of aggregation was 10.4% (inactive). The values for the nuclei count in assay [2] and in assay [3] were 96.7% and 116%, respectively. In assay [4], the fluorescence slope was -0.356 (inactive). Besides, the NADPH fluorescence slope in assay [5] is 3.4e-06 (inactive). Besides, the slope in assay [6] is 0.00468 (inactive).
`CN(Cc1ccccc1)c1nc2c(c(=O)[nH]c(=O)n2C)n1Cc1ccccc1Cl`: the cell count in assay [1] was found to be 364. For the same compound, the inhibition in assay [1] is -1% (inactive); in assay [3], -18.5% (inactive); in assay [7] it was 16% (inactive); in assay [8], 23.3% (inactive). Also, the inhibition of aggregation in assay [2] was -1.2% (inactive). For the same compound, the nuclei count in assay [2] worked out at 108%; in assay [3] it was 102%. Also, in assay [4], the fluorescence slope is -0.6 (inactive). Moreover, in assay [5], the NADPH fluorescence slope is -2.7e-05 (inactive). For the same compound, in assay [6], the slope is 0.00484 (inactive).
